From PubChem
Sampled rows, rich in hits. Any-hit rate of the full collection: about 1%.
MazEF act: activators of E. coli MazEF toxin-antitoxin RNase | P0AE70 | FAM/BHQ RNA-DNA oligo cleavage fluorescence, 5 h | activation, % at 20 µM | 0.32% of 350,000 active; in the data active means activation above about 50%
Y pestis TopoI: Y. pestis Topo-I inhibition via cleavage products | activity, % at 10 µM | Y. pestis Topo-I cleavage product accumulation, plate reader | AID 504884 | 0.064% of 360,000 active; in the data active means activity above about 50%, passing the limit was not always enough
FadD28 binding: blocks FadD28 binding to the bisubstrate probe; fluorescence polarization; inhibition, % at 12.5 µM; 0.22% of 360,000 active; AID 588549; in the data active means inhibition above about 8.5%, passing the limit was not always enough
DUSP3 inh: inhibitors of human VHR1 phosphatase (DUSP3). P51452. recombinant VHR phosphatase, pNPP absorbance. 0.52% of 290,000 active. inhibition, % at 13.3 µM; in the data active means inhibition above about 50%
TcdB inh: inhibitors of Clostridioides difficile toxin B glycohydrolase; TcdB glycohydrolase enzymatic assay, plate reader; 0.24% of 350,000 active; P18177; inhibition, % at 9.99 µM; in the data active means inhibition above about 10%
Mtb BioA inh: blocks M. tuberculosis BioA enzyme activity; purified M. tuberculosis BioA enzyme, plate reader; inhibition, % at 9.99 µM; 0.096% of 360,000 active; in the data active means inhibition above about 40%
Each line names hits and unclear results; the compound was inactive in the other large screens.

CN1CCN(C(=O)C[C@H]2CC[C@@H]3[C@H](COC[C@H](O)CN3Cc3ccc4c(c3)OCO4)O2)CC1	none (no result: MazEF act, Y pestis TopoI, FadD28 binding, DUSP3 inh)
COc1cc(/C=C2/C(=O)NN(c3ccc(Cl)cc3)C2=O)ccc1OC(=O)c1ccco1	FadD28 binding 9.3 (no result: Mtb BioA inh)
O=C(CNc1ccc2ccccc2c1)N/N=C/c1ccc(C(=O)O)cc1	none
CN1c2ccc(-c3ccccc3)cc2[C@H]2[C@H](CCN2C(=O)c2ccncc2)[C@@H]1CO	none (no result: MazEF act, Y pestis TopoI, FadD28 binding, DUSP3 inh)
C[C@H]1CN([C@@H](C)CO)S(=O)(=O)c2ccc(-c3cccc(C#N)c3)cc2O[C@@H]1CN(C)C(=O)c1ccc(F)cc1	none (no result: MazEF act, Y pestis TopoI, FadD28 binding, DUSP3 inh)
CCC(=NCCO)c1c(O)n(C2CCCCC2)c(=O)[nH]c1=O	none (no result: TcdB inh)
COc1ccccc1-c1cnc2c(c1)C(=O)N([C@H](C)CO)C[C@@H](C)[C@H](CN(C)Cc1ccc(C(=O)O)cc1)O2	none (no result: MazEF act, Y pestis TopoI, FadD28 binding, DUSP3 inh)
CC(C)NC(=O)N1CC[C@@H]2[C@@H](CO)N(C)c3ccc(-c4cccc(F)c4)cc3[C@@H]21	none (no result: MazEF act, Y pestis TopoI, FadD28 binding, DUSP3 inh, TcdB inh)
C[C@H](CO)N1C[C@H](C)[C@H](CN(C)C(=O)Nc2ccccc2)Oc2cc(C#C[C@@H](C)O)ccc2S1(=O)=O	none (no result: MazEF act, Y pestis TopoI, FadD28 binding, DUSP3 inh)
CN(C)c1ccc(/C=N/NC(=O)c2cnc3ccccc3c2)cc1	MazEF act 190
CCCCCCCCNS(=O)(=O)CCNCc1ccccc1OC	Y pestis TopoI 53 (no result: DUSP3 inh)
O=C(c1ccccc1)c1cccc(NC(=O)c2ccco2)c1	none (no result: TcdB inh)
CCC(=O)N1CCC2(CC1)CN(Cc1ccc(Cl)cc1)[C@H](CO)c1[nH]c3cc(OC)ccc3c12	none (no result: MazEF act, Y pestis TopoI, FadD28 binding, DUSP3 inh, Mtb BioA inh)
O=C(C[C@H]1CC[C@H](NS(=O)(=O)c2ccccc2)[C@H](CO)O1)N1CCN(c2ccccc2)CC1	none (no result: MazEF act, Y pestis TopoI, FadD28 binding, DUSP3 inh, Mtb BioA inh)
Cc1cccc(CN2CCN(c3ncccn3)CC2)c1	TcdB inh 13
Cc1noc(NS(=O)(=O)c2ccc(NC(=O)Nc3ccc(Cl)c(Cl)c3)cc2)c1C	FadD28 binding 31.2 (no result: TcdB inh)
CO[C@@H]1CN(C)C(=O)c2cc(NC(=O)c3cc(C)on3)ccc2OC[C@@H](C)N(S(=O)(=O)c2cccc(F)c2)C[C@H]1C	none (no result: MazEF act, Y pestis TopoI, FadD28 binding, DUSP3 inh)
C[C@@H]1CN([C@H](C)CO)S(=O)(=O)c2ccc(C#CC3CC3)cc2O[C@@H]1CN(C)C	none (no result: MazEF act, Y pestis TopoI, FadD28 binding, DUSP3 inh)
COc1cc(/C=C2/C(=O)NN(c3ccc(Cl)c(Cl)c3)C2=O)cc([N+](=O)[O-])c1O	FadD28 binding 28
O=C1COc2ccc(C(=O)COC(=O)Cc3ccccc3F)cc2N1	none (no result: FadD28 binding, Mtb BioA inh)
CCc1ccc(Nc2nc(N)nc(CSc3nnnn3-c3ccccc3)n2)cc1	Y pestis TopoI 52.8 (no result: TcdB inh)
C/C(C/C(C)=C1/SC(=S)NC1=O)=C1\SC(=S)NC1=O	FadD28 binding 20 (no result: Mtb BioA inh)
CC(CCC(C)C(C)(C)C)[C@@H]1CC[C@H]2C3C[C@H](OS(O)(=S)=S)[C@H]4C[C@H](OS(O)(=S)=S)[C@@H](OS(O)(=S)=S)C[C@]4(C)[C@H]3CC[C@]12C (stereo not given in full) (tested in a mixture with another compound)	FadD28 binding 65.1 (no result: DUSP3 inh, TcdB inh)
CC=Cc1ccc2n(c1=O)C[C@H]1[C@H](CO)[C@@H](C(=O)N(C)C)[C@@H]2N1CC1CCCC1 (mixture of isomers)	none (no result: MazEF act, Y pestis TopoI, FadD28 binding, DUSP3 inh, Mtb BioA inh)
Cc1cccc(C)c1-n1nnnc1SCC(=O)c1c(N)n(C2CC2)c(=O)[nH]c1=O	MazEF act 55.2 (no result: DUSP3 inh)
COc1cccc(-n2nnc3c(=O)n(Cc4c(F)cccc4Cl)cnc32)c1	MazEF act 90.0 (no result: TcdB inh)
Cn1c(=O)oc2cc(S(=O)(=O)NCCc3ccccc3)ccc21	DUSP3 inh 57 (no result: TcdB inh)
CC/C(=N\NC(=O)c1ccccc1O)c1c(O)n(C2CCCCC2)c(=O)[nH]c1=O	FadD28 binding 15.0
O=C(NNC(=O)c1cccc2ccccc12)c1cccc(F)c1	TcdB inh 11 (no result: DUSP3 inh)
CC(C)(C)OC(=O)N1CC=C2C(C#N)=C(N)C(C#N)(C#N)[C@H](c3cccnc3)[C@H]2C1	MazEF act 124.8 (no result: TcdB inh)
CCC(=O)N(C)C[C@H]1Oc2cc(C#CC(C)(C)O)ccc2S(=O)(=O)N([C@@H](C)CO)C[C@@H]1C	none (no result: MazEF act, Y pestis TopoI, FadD28 binding, DUSP3 inh)
Cn1nnc2cc(C(=O)N3CCN(c4ccccn4)CC3)ccc21	DUSP3 inh 52.9
Cc1ccc(C)c(N(C(=O)c2csnn2)C(C(=O)NC2CCCCC2)c2ccccn2)c1 (stereo not given)	DUSP3 inh 50
O=C(Nc1ccccc1Oc1cccnc1)C1CCCN(Cc2ccc(F)cc2)C1 (stereo not given)	DUSP3 inh 57.1
COCCNC(=O)C[C@@H]1CC[C@H]2[C@@H](COC[C@@H](O)CN2S(=O)(=O)c2ccccc2C)O1	none (no result: MazEF act, Y pestis TopoI, FadD28 binding, DUSP3 inh)
Cc1ccc(-n2ccnc2SCC(=O)c2c(N)n(C3CC3)c(=O)[nH]c2=O)cc1C	none (no result: DUSP3 inh)
COC1=CC(=O)C(O)=C(CCCCCCC/C=C/CCCCCCCC2=C(O)C(=O)C=C(OC)C2=O)C1=O	FadD28 binding 22 (no result: DUSP3 inh, TcdB inh)
CCc1cc(/C(Cc2ccccn2)=N\O)c(O)cc1O	TcdB inh 15.5
C[C@@H]1CN([C@H](C)CO)S(=O)(=O)c2ccc(-c3ccccc3)cc2O[C@H]1CN(C)C(=O)c1ccccc1F	none (no result: MazEF act, Y pestis TopoI, FadD28 binding, DUSP3 inh, TcdB inh)
Cc1ccc(S(=O)(=O)/N=C2/NC(=O)/C(=C\c3ccco3)S2)cc1	FadD28 binding 11.9 (no result: TcdB inh)
Cc1ccc(S(=O)(=O)NCc2ccc(C(=O)N3CCN(c4ccccc4)CC3)cc2)cc1	DUSP3 inh 52.7
CC=Cc1ccc2n(c1=O)C[C@@H]1[C@@H](CO)[C@H](C(=O)NCCC)[C@H]2N1C(=O)C1CCCC1 (mixture of isomers)	none (no result: MazEF act, Y pestis TopoI, FadD28 binding, DUSP3 inh)
Cc1ccc(Cn2nnc3c(=O)[nH]c(C4CCCN(S(=O)(=O)c5ccccc5)C4)nc32)cc1 (stereo not given)	DUSP3 inh 50.9
COc1ccc(NC(=O)N[C@@H]2C=C[C@H](CC(=O)NC3CCC3)O[C@H]2CO)cc1	none (no result: MazEF act, Y pestis TopoI, FadD28 binding, DUSP3 inh)
CN(CC(=O)Nc1ccc(F)c(F)c1F)c1ncnc2sccc12	none (no result: Mtb BioA inh)
Cc1cccc(NC(=O)NNC(=O)c2ccc3ccccc3c2O)c1	FadD28 binding 8.5
Cc1cc(/C=C(\C#N)C(=O)NCc2ccccc2)cc(C)c1O	DUSP3 inh 52.0
O=c1ccc2cc(O)c(O)cc2o1	TcdB inh 13
Cc1cc(C(=O)NNc2ccc(C)c(C)c2)no1	TcdB inh 60.7 (no result: Mtb BioA inh)
Cc1nn(Cc2ccccc2)c(C)c1NC(=O)c1cc(-c2ccco2)on1	DUSP3 inh 52.9 (no result: TcdB inh)
CN1C(=O)c2cc(NC(=O)c3cccc(F)c3)ccc2OC[C@@H]2O[C@@H](CC(=O)NCC3CCCCC3)CC[C@@H]21	TcdB inh 10.2 (no result: MazEF act, Y pestis TopoI, FadD28 binding, DUSP3 inh)
C[C@H]1CN([C@@H](C)CO)C(=O)c2cc(C#CCN(C)C)cnc2O[C@H]1CN(C)S(=O)(=O)c1ccccc1	none (no result: MazEF act, Y pestis TopoI, FadD28 binding, DUSP3 inh)
CCOc1cccc(/C=N/NC(=O)c2cccnc2)c1O	DUSP3 inh 52
CN(C)CCCNC(=O)C[C@H]1CC[C@@H]2[C@@H](COc3ccc(NC(=O)c4ccc5c(c4)OCO5)cc3C(=O)N2C)O1	TcdB inh 10.7 (no result: MazEF act, Y pestis TopoI, FadD28 binding, DUSP3 inh)
O=C(Nc1ccc(O)cc1)/C(=C/c1ccco1)NC(=O)c1ccccc1	TcdB inh 17.8 (no result: Mtb BioA inh)
COc1ccc(S(=O)(=O)N[C@H]2C=C[C@@H](CC(=O)N3CCC(Cc4ccccc4)CC3)O[C@H]2CO)cc1	none (no result: MazEF act, Y pestis TopoI, FadD28 binding, DUSP3 inh)
O=C(C[C@H]1C=C[C@H](NC(=O)CCN2CCCCC2)[C@@H](CO)O1)Nc1ccccc1	none (no result: MazEF act, Y pestis TopoI, FadD28 binding, DUSP3 inh, Mtb BioA inh)
